# Measured values as given in PubChem BioAssay (Tox21).
# Results filed as inconclusive are left out. A number with no mark means an inactive call. Calls of active or inactive are those of the source. Calls come from the whole dose curve; as a rule, active = well fitted cell-killing curve with a large enough effect in the repeat runs; inconclusive = weak or mixed curves, or effect the other way; inactive = flat fitted curve, though single readings scatter.
# Assay: qHTS RealTime-Glo MT Cell Viability Assay in HEK293 cells - 40 hour (AID 1224874); note: nearly all actives have a fitted effect of over 50% in size
# Conditions: RealTime-Glo luminescence; max response: hits give low values
# Description: U.S. Tox21 Program National Center for Advancing Translational Sciences [NCATS] NIH Chemical Genomics Center [NCGC] U.S. Environmental Protection Agency [EPA] National Institutes of Environmental Health Sciences [NIEHS] National Toxicology Program [NTP] U.S. Food and Drug Administration [FDA] Tox21 Assay Overview: Measure of cell viability is critical in the cell-base assay. Analysis of cell viability is necessary for the characterization of cell responses to cytotoxic drugs and environmental stress. A RealTime-Glo MT Cell Viability Assay to monitor cell viability in real time of continues cell culture during 40 hours of compound treatment was used to screen Tox21 10K library compounds in Hek293 cells. The RealTime-Glo MT Cell Viability Assay is a nonlytic, homogeneous, bioluminescent method to measure cell viability in real time using a simple, plate-based method. The assay involves adding NanoLuc luciferase and a cell-permeant prosubstrate to cells in culture. Viable cells reduce the proprietary prosubstrate to generate a substrate for NanoLuc luciferase. This substrate diffuses from cells into the surrounding culture medium, where it is rapidly used by the NanoLuc Enzyme to produce a luminescent signal. The signal correlates with the number of viable cells, making the assay well suited for cytotoxicity studies.
# Tox21 Assay Protocol Summary: The mixture of Hek293 cell suspension and reagents were dispensed at 600cells/6 ul/well in 1536-well tissue culture treated black solid bottom plates using a Multidrop dispenser. After the assay plates were incubated at a 37 C/5% CO2 incubator for 5 hours, 23 nL of compounds dissolved in DMSO, positive and negative controls was transferred to the assay plate by a pintool work station. The plates were incubated at 37 C for 40 hours. The luminescence intensity were measured at 0h, 8h, 16h, 24h, 32h and 40h time points using ViewLux plate reader during compound treatment.
# % is set by controls: 0 for no effect and ±100 for the full control effect; potency is the fitted concentration of half-maximal effect.
Compound,max response [%],Potency
CCCCC(CC)COC(=O)COc1cc(Cl)c(Cl)cc1Cl (stereo not given),-3.13,–
CN1[C@@H]2CC[C@H]1CC(OC(=O)c1c[nH]c3ccccc13)C2 (stereo not given in full),4.75,–
CCCC1CCC(=O)O1 (stereo not given),4.54,–
CC(C)C[C@H](NC(=O)OCC1c2ccccc2-c2ccccc21)C(=O)O,-12.9,–
O=c1oc2c(O)c(O)cc3c(=O)oc4c(O)c(O)cc1c4c23,-22.4,–
CC1(O)CSC(C)(O)CS1 (stereo not given),5.86,–
O=C1C=CC(=O)O1,12.6,–
Cc1ccc([N+](=O)[O-])c(N)c1,-1.42,–
CC(=O)N(CC(O)CN(C(C)=O)c1c(I)c(C(=O)NCC(O)CO)c(I)c(C(=O)NCC(O)CO)c1I)c1c(I)c(C(=O)NCC(O)CO)c(I)c(C(=O)NCC(O)CO)c1I (stereo not given),0.602,–
Cc1cc(S(=O)(=O)O)c(N)cc1Cl,-1.1,–
CC(=O)N[C@@H](CC(C)C)C(=O)O,-2.78,–
CCCCCCCCCC/C=C/C#N,4.49,–
CNCCC(Oc1ccccc1OC)c1ccccc1 (stereo not given),-21.1,–
CC[C@H]1CC[C@H](NCc2cc3c(cc2OC)[C@H]2C[C@H]2C(=O)N3C)[C@H](c2ccccc2)N1,–,21.9 µM (active)
O=C1CCCCC1C1CCCCC1 (stereo not given),11.8,–
C=CCCC=C,4.67,–
NC/C=C/C(=O)O,2.11,–
CCC(=O)O[C@]1(C(=O)SCF)[C@H](C)C[C@H]2[C@@H]3C[C@H](F)C4=CC(=O)C=C[C@]4(C)[C@@]3(F)[C@@H](O)C[C@@]21C,2.57,–
CCN(O)CC,12.4,–
CC1(C)S[C@@H]2[C@H](NC(=O)C(C(=O)O)c3ccccc3)C(=O)N2[C@H]1C(=O)O (stereo not given in full),-0.907,–

Compound,max response [%],Potency
NCCCN1CCN(CCCN)CC1,6.33,–
CN1CCN(c2c(F)cc3c(=O)c(C(=O)O)cn4c3c2SCC4)CC1,6.23,–
OCCN1CCN(CCO)CC1,1.21,–
Cc1cn([C@@H]2O[C@H](CO)[C@@H](O)[C@@H]2F)c(=O)[nH]c1=O,-1.92,–
C1CCOC1,0.369,–
CC(C)O,-1.12,–
O=C(O)c1cccc(Cl)c1Cl,-7.63,–
Cc1cc2nc(N)sc2cc1C,-0.484,–
C=C(C)C(=O)OCCOP(=O)(O)O,13.8,–
CCOC(=O)[C@H](CCc1ccccc1)N[C@@H](C)C(=O)N1Cc2cc(OC)c(OC)cc2C[C@H]1C(=O)O,3.96,–
CN1CCN(c2c(F)cc3c(=O)c(C(=O)O)cn(CCF)c3c2F)CC1,10.4,–
CC(Oc1c(Cl)cccc1Cl)C1=NCCN1 (stereo not given),-8.42,–
CCCCCOc1ccc(C2SC(=O)NC2=O)cc1OCC (stereo not given),-9.78,–
COc1cc(N)c(Cl)cc1C(=O)NC1CCN(Cc2ccccc2)CC1,–,19 µM (active)
CCCCNCCCC,1.62,–
Cc1nc(-c2ccccn2)ncc1C(=O)Nn1cc(C)c2cc(F)ccc21,–,1.38 µM (active)
Oc1ccccc1F,16.1,–
CN1CCN(N)CC1,5.85,–
CO[C@@]1(NC(=O)CSCC#N)C(=O)N2C(C(=O)O)=C(CSc3nnnn3C)CS[C@@H]21,7.28,–
COc1cc(C)ccc1C(C)C,3.29,–
